# PP1 inh: counter-screen for PP5 inhibitors: inhibitors of human PP1-alpha | P62136 | purified PP1alpha, OMFP fluorescence | inhibition, % at 6.7 µM | actives 0.9% (n = 320,000) | AID 2235;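 active = inhibition above the mean inhibition of all tested compounds plus 3 SD, computed separately for each screening campaign, cut at about 15% in these data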
# PP5 primary: blocks human protein phosphatase 5 activity; actives 0.18% (n = 320,000); P53041; inhibition, % at 6.7 µM; purified PP5c, OMFP substrate fluorescence;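 active = inhibition above the campaign's mean inhibition across all tested compounds plus 3 SD, cut at about 9.5% in these data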;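 also: 0% = DMSO only and 100% = 100 µM cantharidin control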
# Target sequence (P53041 whole entry, looked up): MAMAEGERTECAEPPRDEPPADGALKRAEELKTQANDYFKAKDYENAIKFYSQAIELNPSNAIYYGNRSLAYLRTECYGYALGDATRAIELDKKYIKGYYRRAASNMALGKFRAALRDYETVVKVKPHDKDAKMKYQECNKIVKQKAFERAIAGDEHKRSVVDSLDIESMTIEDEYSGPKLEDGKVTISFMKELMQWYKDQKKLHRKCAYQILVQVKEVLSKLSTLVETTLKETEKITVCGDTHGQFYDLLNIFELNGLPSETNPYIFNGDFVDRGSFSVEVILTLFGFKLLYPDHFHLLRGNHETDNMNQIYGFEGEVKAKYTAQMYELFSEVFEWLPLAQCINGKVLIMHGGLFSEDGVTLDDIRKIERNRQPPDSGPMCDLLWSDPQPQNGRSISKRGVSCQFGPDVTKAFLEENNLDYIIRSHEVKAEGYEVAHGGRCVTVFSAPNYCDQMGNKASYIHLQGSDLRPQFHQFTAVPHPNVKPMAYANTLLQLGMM
# ATG4B inh: inhibitors of human ATG4B cysteine protease. Q9Y4P1. ATG4B cleavage of LC3-PLA2, NBD-HPC fluorescence, 1 h. inhibition, % at 8.33 µM. actives 0.51% (n = 340,000); in the data active = inhibition above about 40%
# Cardio protect: modulators protecting cardiomyocytes from myocardial damage | H9c2 cardiomyocytes, H2O2 injury protection, ATPLite, 2 h | protection from H2O2 cell death, % at 20 µM | actives 0.63% (n = 360,000) | AID 588492;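 active = compounds giving at least 50% protection of heart cells from peroxide-induced death in the single-dose screen, raw or plate-pattern-corrected value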;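 also: 0% = DMSO wells with peroxide and 100% = DMSO wells without peroxide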
# PP1 confirm: confirmation of human PP1 phosphatase inhibitors. inhibition, % at 6.7 µM. actives 52% (n = 1,900). shares compounds with PP1 inh. purified PP1alpha, OMFP substrate fluorescence;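 active = mean PP1 inhibition above a set limit taken from the earlier primary screen, cut at about 15% in these data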
# PP5 counter: inhibits human PP5 phosphatase in PP1 counter-screen. shares compounds with PP1 inh. purified PP5c, OMFP fluorescence. inhibition, % at 6.7 µM. actives 4% (n = 1,900);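 active = mean PP5 inhibition over triplicate wells above about 9.5% taken from the earlier PP1 screen, limit read from the data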
# The depositor's hits bear a star; x = no result given. In the library only some 1.9% were active in any assay of this set; here they are far more common.
SMILES,PP1 inh,PP5 primary,ATG4B inh,Cardio protect,PP1 confirm,PP5 counter
CC(CCC(=O)O)C1CC[C@H]2C3CCC4CC(=O)CCC4(C)[C@H]3CC(=O)C12C (some centres undefined),-6.7,-10.0,4.4,-3.3,x,x
CCCCCCCCCCCCCCCC[n+]1cccc(C(=O)N(CC)CC)c1,30.6*,5.5,5.7,-25.1,-6.1,4.3
COc1ccc(CCC(=O)Nc2nc(C)c(C(=O)N(C)C)s2)cc1,2.3,-5.8,-7.1,2.9,x,x
O=C(CN1C(=O)S/C(=C\c2ccc(Cl)cc2)C1=O)NNC(=O)c1ccccc1O,18.5*,-0.1,10.7,5.6,12.4,-5.6
Cc1ccc(C(=O)N/C(=C\c2ccc(-c3cc(Cl)ccc3Cl)o2)C(=O)NCc2cccnc2)cc1,18.4*,1.7,-29.2,2.6,16.3*,3.4
Nn1c(SCC(=O)Nc2ccccc2Br)nnc1-c1ccco1,-3.2,-1.1,3.6,-0.2,x,x
Cc1ccc2nc(N3C(=O)C(O)=C(C(=O)c4ccco4)C3c3ccc(C)o3)sc2c1 (centres undefined),25.6*,2.2,3.3,-4.1,24.9*,-0.4
CC(=O)C[C@H](O)CC(=O)[C@@H]1OC(=O)CCCCCCCCc2ccccc21,x,x,2.4,2.4,x,x
COCCn1c(=O)[nH]c(=O)c2c1nc(-c1ccc(-c3ccc(Cl)cc3[N+](=O)[O-])o1)n2Cc1ccccc1,17.6*,5.4,3.8,11.0,38.4*,6.2
O=C(COC(=O)CC1CCCC1)Nc1ccc(Br)cc1F,x,x,0.3,2.9,x,x
COc1ccc(NS(=O)(=O)c2ccc3oc(SC(C)C(N)=O)nc3c2)cc1 (centres undefined),-0.7,-0.5,-6.2,-10.5,x,x
CCCCCCN(C(=O)CCCCCN1C(=O)NC(c2ccc(-c3ccccc3)cc2)C(C(=O)OCc2ccccc2)=C1C)C(C(=O)NCCCC)c1ccc(OCC(=O)OC)cc1 (centres undefined),30.1*,-1.0,x,x,19.9*,-2.1
Fc1ccc(-c2csc(=S)[nH]2)cc1,-4.0,-0.2,0.3,-6.0,x,x
CCOC(=O)c1cnc(-n2nc(C)cc2C)nc1NNc1ncc(-c2ccccc2)cn1,22.7*,3.4,-2.5,x,21.6*,-2.3
Cc1cccc(NC2=C/C(=N/S(=O)(=O)c3cccs3)c3ccccc3C2=O)c1,-1.0,3.3,28.0,-18.0,x,x
Cc1cc2c(s1)c1cnn(CC(=O)NCCc3ccccc3)c(=O)c1n2C,19.7*,1.5,-6.8,x,10.8,-2.4
COc1ccc(-n2c(C)cc(/C=C3\SC(=S)NC3=O)c2C)cc1,4.3,2.2,22.5,-9.6,x,x
C#CCOCCOCCOCCNc1nc(N2CCN(C(=O)[C@H](CCCCN)n3cc([C@@H](N)CO)nn3)CC2)nc(N2CCN(C(=O)[C@H](Cc3cc4ccccc4[nH]3)n3cc([C@@H](N)Cc4ccc(O)cc4)nn3)CC2)n1,7.3,3.3,x,x,x,x
C#Cc1ccc([C@H]2C=C(C(=O)N3CCN(Cc4ccccc4)CC3)O[C@@H](OCc3ccc(CO)cc3)C2)cc1,18.6*,2.1,-9.1,20.5,20.3*,3.0
Cc1occc1C(=O)N(C)Cc1nc(-c2ccccc2)no1,1.4,1.3,-2.3,3.0,x,x
CCc1nnc(NC(=O)c2ccc(S(=O)(=O)N(CC(C)C)CC(C)C)cc2)o1,25.5*,0.7,-7.1,41.8,29.8*,-1.9
CCOC(=O)c1cnc(-n2nc(C)cc2C)nc1NCc1ccccc1,53.6*,7.0,-9.6,63.3*,58.2*,0.6
O=C(Nc1ccc(Oc2ccc3c(c2)C(=O)N(c2ccc(O)cc2)C3=O)cc1)c1cccs1,22.0*,-2.5,-7.6,-3.2,9.7,-5.3
CCCNC(=O)C(Cc1cccc(Cl)c1)NC(=O)c1ccccc1 (centres undefined),-6.6,2.5,6.3,5.2,x,x
COCC(=O)N(C)C[C@H]1Oc2ncc(Br)cc2C(=O)N([C@@H](C)CO)C[C@H]1C,x,x,x,6.0,x,x
SMILES,PP1 inh,PP5 primary,ATG4B inh,Cardio protect,PP1 confirm,PP5 counter
CCCCCCCCCCCCCCCC[n+]1ccc(C(N)=O)cc1,41.4*,5.3,32.7,-10.6,25.3*,-0.5
O=C(CCC1CCCCC1)Nc1cc(Cl)ccc1N1CCOCC1,x,x,-0.9,-4.2,x,x
Cc1[nH]n(-c2ccccc2)c(=O)c1C=Nc1cnc2ccccc2c1,-1.4,-0.6,-3.6,18.0,x,x
O=C(O)C1=NN(c2ccccc2)C(=O)C1,28.7*,-3.1,1.4,0.6,-2.8,-4.4
CN(C)CCCN=Cc1c(O)n(Cc2ccccc2)c(=O)c2ccccc12,-1.5,1.1,-0.2,6.8,x,x
Cc1ccc(S(=O)(=O)NCC(=O)OCC(=O)Nc2cccc(S(=O)(=O)N3CCOCC3)c2)cc1,x,x,-0.5,-5.8,x,x
COc1ccc(CN(C)CC(=O)N(C)CC(=O)Nc2ccccc2Br)cc1F,-6.5,-0.4,8.6,4.4,x,x
O=C(O)c1cc(-c2ccc(Cl)c(Cl)c2)n(-c2ccccc2)n1,57.7*,0.5,9.0,1.2,51.9*,-4.9
Cc1cc(C)c(SSc2nnnn2-c2ccccc2)c(C)c1,x,x,x,-5.6,x,x
Cc1cc(C)c2nc(N3C(=O)C(O)=C(C(=O)c4ccco4)C3c3ccc(O)cc3)sc2c1 (centres undefined),33.6*,3.1,1.6,-2.0,29.7*,2.1
CCOc1ccc(NCc2nnc(SCc3ccc(Cl)cc3)n2-c2ccccc2)cc1,18.5*,3.0,6.6,-4.2,1.4,3.3
COc1cccc(C(=O)Nc2cccc(C(=O)NC3=NN(c4c(Cl)cc(Cl)cc4Cl)C(=O)C3)c2)c1,29.2*,0.0,4.9,-1.6,1.6,-4.0
COc1ccc(/C=C/C(=O)NC(=S)Nc2ccc(S(=O)(=O)N=C(N)N)cc2)cc1OC,19.7*,0.7,7.9,5.5,23.1*,-1.7
CCCCn1c(/C=N/Nc2nc3ccccc3[nH]2)nc2ccccc21,20.6*,4.6,14.2,-17.2,12.3,-1.1
O=C(O)C1C2CCC(O2)C1C(=O)Nc1ccc(Br)cc1F (centres undefined),58.4*,65.6*,-1.5,10.8,14.4,21.0*
COc1ccc(-c2cccc(C3CC=CC4C3C(=O)N(Cc3ccccc3)C4c3ccc4ccccc4c3)c2)cc1 (centres undefined),11.9,1.5,-0.1,-10.3,x,x
CCOC(=O)Cc1csc(NC(=O)c2sc3nc4cc(C)ccc4cc3c2N)n1,27.9*,1.1,-0.5,0.9,33.5*,-1.5
COc1ccc(C2NCCc3c2[nH]c2ccccc32)cc1CSc1nc2ccccc2s1 (centres undefined),18.8*,4.1,16.1,-19.8,-11.4,1.9
CCOC(=O)c1sc(-n2[nH]c(C)cc2=O)nc1C,19.0*,-0.2,10.3,-6.2,0.6,9.2
O=c1[nH]cc(N=Cc2cc([N+](=O)[O-])ccc2O)c(=O)[nH]1,-3.9,-1.0,x,x,x,x
O=C(CCc1nc2ccccc2c(=O)[nH]1)N1CCN(S(=O)(=O)c2ccc(Cl)c(C(F)(F)F)c2)CC1,-5.9,0.7,-4.8,36.6,x,x
OC(CCc1ccncc1)COc1ccccc1 (centres undefined),2.1,2.7,-16.4,1.8,x,x
CCc1ccc(/C=N/Nc2ncnc3nc[nH]c23)cc1,-0.6,0.0,-1.5,-14.1,x,x
